CF NFkB block = inhibitors of PAF-induced NF-kB signaling, primary screen, cell-based, GFP fluorescence, uHTS; 360,000 compounds, 0.86% hits; KKLEB NF-kB-GFP reporter, GFP fluorescence overnight; inhibition, % at 5 µM;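 active means at least 50% inhibition at 5 µM, scaled per plate between neutral and stimulator controls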;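 further: PAF is a Pseudomonas aeruginosa culture filtrate used as stimulus; plate controls were PAF-stimulated DMSO wells for no effect and unstimulated DMSO wells for full effect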
KKLEB tox = cytotoxicity in KKLEB CF airway cells, primary screen, cytotoxicity control for CF NF-kB inhibitor project, cell-based, uHTS, fluorescence assay plates | KKLEB CF airway cells viability, ATPlite luminescence, overnight; stronger effect = lower value; cells stimulated with P. aeruginosa culture filtrate | AID 602141, 2011 | activity change (cytotoxicity), % at 5 µM | 360,000 compounds, 0.36% hits;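 active means corrected activity change at or below -50% at 5 µM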
Shn3 inh set2 = reduction of Shn3 3'UTR firefly luciferase signal, primary screen, Schnurri-3 inhibitor project, cell-based, Clone20 osteoblasts, set 2. 360,000 compounds, 0.52% hits. inhibition, % at 12.5 µM. Clone20 osteoblast Shn3 3'UTR firefly luciferase, 24 h;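 active means mean inhibition of at least 75% with every replicate also reaching 75%; inconclusive means mean inhibition at least 75% but some replicate below; inactive means mean inhibition below 75%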;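 further: 0% = median of neutral control wells and 100% = pilot-screen positive control compound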
EBV LMP1 NFkB = EBV LMP1-driven NF-kappaB luciferase reporter inhibitors, primary screen, cell-based, luminescence, single point | LMP1-induced NF-kappaB luciferase reporter cells | 350,000 compounds, 0.69% hits | inhibition, % at 12.5 µM | AID 504558, 2011; in the data active means inhibition above about 41%; inconclusive means no clear call, values can overlap the other calls;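 further: 0% = neutral control wells and 100% = reference inhibitor control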
HIF-2a block = HIF-2a reporter inhibitors, primary screen, luminescence, 786-0 RCC cells. 786-0 RCC cells HIF-2a reporter, luciferase luminescence, overnight. inhibition, % at 18.8 µM. 360,000 compounds, 0.72% hits. AID 624352, 2012;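 active means inhibition of the luminescence signal of 40% or more relative to plate controls, in a single-dose primary screen at 18.75 µM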
Peg3 promoter = Peg3 promoter-driven luciferase inhibitors, primary screen, cell-based, HeLa, luciferase luminescence | HeLa PEG-Prom luciferase reporter, overnight | inhibition, % at 20 µM | 360,000 compounds, 1.7% hits | AID 588405, 2011;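 active means inhibition of at least 50% at 20 µM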
* hit, by the source's call; ? = inconclusive; . = not tested or not shown. Most compounds without a hit are left out; they make up all but 2.9% or so of the library.

SMILES	CF NFkB block	KKLEB tox	Shn3 inh set2	EBV LMP1 NFkB	HIF-2a block	Peg3 promoter
CN(CC(=O)Nc1ccc(F)cc1)C(=O)c1ccc(N2C(=O)CCC2=O)cc1	-3	-7	-3	-8	4	9
CCCCCn1c(=O)[nH]c2cc(C(=O)NCCN3CCCCC3C)ccc2c1=O (stereo unspecified)	-9	8	1	-2	11	15
CCOc1cc([N+](=O)[O-])cc2c1C(=O)Nc1ccccc1O2	-2	-13	20	69*	-24	20
CCOC(=O)N1CCN(c2ccc(O)cc2)CC1	2	-6	-6	-2	1	4
COc1cc(/C=C2/SC(=S)N(Cc3ccccc3)C2=O)ccc1OCC(=O)O	25	-2	5	47*	-15	-6
CCS(=O)(=O)N1N=C(c2ccc(NS(C)(=O)=O)cc2)CC1c1ccccc1 (stereo unspecified)	-10	-2	-17	3	-20	-10
O=C(CCl)c1cc2c3c(c1)CC(=O)N3CCC2	20	9	8	-3	-7	81*
CCN(C(=O)CSc1nnc(-c2ccncc2)n1Cc1ccccc1)C1CCS(=O)(=O)C1 (stereo unspecified)	1	2	4	-6	12	20
CCC(=O)NC(c1ccc(C)cc1)c1cc([N+](=O)[O-])c2cccnc2c1O (stereo unspecified)	2	-4	8	17	-1	53*
CCCCNc1c(CC(C)C)nc2nc(C)cc(C)n12	.	.	.	.	-8	.
CCN(CC)c1ccc(/C=C(\C#N)c2ccccn2)cc1	-11	-50*	35	-89	-59	0
CC[C@@H](C)[C@H](NC(=O)OC(C)(C)C)c1nnc(S(=O)(=O)Cc2cc(C)ccc2C)o1	72*	-19	?	4	-67	105*
CCn1c2ccccc2c2cc(N=C3SC(CC(=O)Nc4ccccc4)C(=O)N3C)ccc21 (stereo unspecified)	56*	-52*	9	3	20	11
COc1cccc(CNC(=S)Nc2ccc3c(c2)c(=O)n(C)n3C)c1	-18	5	33	.	-110	-48
Cc1cc(Br)c2c(c1)/C(=C/C(=O)c1cccs1)C(=O)N2	33	-1	97*	-3	24	69*
O=S(=O)(CCSc1ccccn1)c1nc2ccccc2s1	32	-35	13	-1	17	60*
COCC(=O)N(C)c1nnc(-c2ccccn2)s1	-26	8	-21	50*	-76	-45
COc1ccc(CNC(=O)C[C@H]2C[C@H](C(=O)N3CCCCC3)[C@@]3(C)c4[nH]c5ccc(Cl)cc5c4CCN3C2=O)cc1OC	0	-20	6	-16	13	21
COc1ccc(NC(=S)NCc2cccs2)cc1	16	3	-5	57*	-62	-30
CCN(CC)CCNC(=O)c1ccc2c(c1NCCO)C(=O)c1ccccc1C2=O	77*	-52*	25	.	62*	111*
COc1ccc(-c2cc(=O)c3c(OC)c(OC)c(OC)c(OC)c3o2)cc1OC	16	26	-4	-3	-3	34
COc1ccc2ccccc2c1/C=N/NC(=S)Nc1cc(S(=O)(=O)N2CCOCC2)ccc1N1CCOCC1	6	1	15	2	25	17
CCO[C@H]1OC(C(=O)N2CCN(Cc3ccc4c(c3)OCO4)CC2)=C[C@@H](c2ccc(Br)cc2)[C@@H]1CCCO	0	-8	-17	5	-6	18
CCN(CC)CCC(=O)Nc1cccc2c1C(=O)c1ccccc1C2=O	-122	-1	-19	-38	34	107*
O=C1CCc2cccc(O)c2N1	21	10	94*	-2	6	1
CCCOc1ccc(Cl)cc1/C=C1/C(=O)ON=C1C	9	4	7	2	17	28
